Only some compounds are listed: those with a hit (about 4.6% of all), similar ones and a draw of the others.
SKKanGAS inh: SKKanGAS growth inhibition; S. pyogenes SKKanGAS, kanamycin growth, BacTiter-Glo, 6 h; inhibition, % at 7.5 µM; 1.3% of 300,000 active;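 active = mean replicate score, as percent of positive control median, at least 50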;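 note: strain carries kanamycin resistance gene driven by streptokinase promoter and grows in 40 µg/ml kanamycin; loss of luminescence reflects streptokinase promoter inhibition or plain growth inhibition; 0% = median of DMSO wells and 100% = positive control at its reference dose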
NALP3 yeast inh: blocks the NALP3 inflammasome reconstituted in yeast; Yeast reconstituted NLRP3/ASC/caspase-1, beta-gal luminescence, 24 h; 0.39% of 330,000 active; inhibition, % at 10 µM; AID 2825;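 active = inhibition of 50% or more; inactive = inhibition below 50%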;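 note: plate controls were induced DMSO wells for no effect and uninduced yeast grown without galactose for full effect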
TIM10 inh: TIM10 yeast growth inhibition | inhibition, % at 10 µM | 1.4% of 330,000 active | AID 463195 | S. cerevisiae TIM10 strain growth, BacTiter-Glo luminescence, 24 h;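 active = inhibition of 40% or more at the single tested concentration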;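 note: wild-type TIM10 isogenic control strain grown at permissive 25 °C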
tim23-1 inh: tim23-1 yeast growth inhibition | AID 463212 | S. cerevisiae tim23-1 growth, BacTiter-Glo luminescence, 24 h | 1.3% of 330,000 active | inhibition, % at 20 µM;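 active = growth inhibition of the mutant yeast at or above 50%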;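 note: temperature-sensitive mutant grown at 25 °C; plate controls were DMSO-treated mutant yeast for no effect and medium wells lacking yeast for full effect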
tim10-1 inh: tim10-1 yeast growth inhibition; S. cerevisiae tim10-1 ts strain growth, BacTiter-Glo, 24 h; inhibition, % at 20 µM; 2.2% of 330,000 active; AID 463190;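 active = inhibition of at least 40%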;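 note: mutant grown at 25 °C; 0% = DMSO wells with yeast and 100% = wells holding no yeast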
tim10-1 confirm: tim10-1 yeast growth inhibition, confirmed; inhibition, % at 20 µM; 56% of 7,400 active; S. cerevisiae tim10-1 ts strain growth, BacTiter-Glo, 24 h; shares compounds with tim10-1 inh;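 active = inhibition of yeast growth at or above a set limit in either of two repeat tests at 20 µM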;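 note: tim10-1 mutant grown at permissive 25 °C to find synthetic lethal compounds; 0% = DMSO yeast wells and 100% = medium wells without yeast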
tim10 confirm: TIM10 yeast growth inhibition, confirmed. shares compounds with TIM10 inh. S. cerevisiae tim10 strain growth, BacTiter-Glo luminescence, 24 h. inhibition, % at 10 µM. 63% of 4,600 active. AID 463215;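 active = inhibition of yeast growth at or above a set limit in either of two replicates at 10 µM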;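 note: this counterscreen used the strain with wild-type TIM10; 0% = yeast with DMSO and 100% = medium wells lacking yeast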
* marks the source's active call; other numbers are inactive results; / = no result given.

SMILES	SKKanGAS inh	NALP3 yeast inh	TIM10 inh	tim23-1 inh	tim10-1 inh	tim10-1 confirm	tim10 confirm
COc1ccc(NC(=O)COc2ccccc2C(=O)NCC(c2ccccc2)N(C)C)cc1Cl (configuration not stated)	2	2	-22	7	2	/	/
CSc1ccc(C2NN=C(c3ccccc3)S2)cc1 (configuration not stated)	3	42	10	8	6	/	/
O=C(Nc1nnc(CC2=CCCCC2)s1)c1cccs1	9	19	72*	30	47*	42*	-27
CCCCOc1ccc(Nc2cc(Cl)ccc2C(=O)O)cn1	22	9	41*	35	52*	26	34*
Cc1c(OC(=O)CNC(=O)OC(C)(C)C)ccc2c3c(c(=O)oc12)CCC3	/	-9	45*	41	49*	39*	47*
Cc1ccc2nc(NC(=O)c3ccc(Cn4cc(Cl)cn4)o3)sc2c1	39	13	51*	36	46*	22	33*
COc1ccc(C(=O)NC(=S)NCc2ccccc2)cc1OC	-13	26	-5	25	31	/	/
CC(C)n1nc(C(=O)Nc2nnc(C3CC3)s2)c2ccccc2c1=O	-2	4	15	31	15	/	/
C/C(=N\NC(=S)NC(C)C)c1ccc2c(c1)OCCO2	-1	22	41*	40	43*	19	8
CC(=O)Nc1ccc(-c2cn3c(n2)SCC3)cc1	1	-4	-20	6	0	/	/
Cc1nc2c3cc(F)ccc3n(Cc3ccccc3)c2s1	9	-48	48*	33	45*	36*	37*
O=C1c2ccccc2NC(c2ccco2)N1O (configuration not stated)	-8	21	10	2	0	/	/
C=CCc1ccc(OCCOc2cccc3ccc(C)nc23)c(OC)c1	-8	6	52*	46	42*	32*	31*
CC(C)(C)c1cnnn1-c1ccc(NC(=O)c2ccc(Br)o2)cc1	-6	8	47*	37	47*	42*	39*
C/C(=N\NC(=S)NCc1ccccc1)c1ccccc1	-4	-10	44*	31	47*	44*	40*
COc1cc(/C=N/N2C(=O)c3ccccc3NC2(C)c2cccc([N+](=O)[O-])c2)cc(Br)c1O (configuration not stated)	11	13	31	30	44*	21	/
O=C(NC(=S)Nc1cccc2cc(O)ccc12)c1ccco1	-3	2	3	22	29	/	/
COCn1c(=O)c2c(nc(SC3=NCCS3)n2Cc2ccccc2C)n(COC)c1=O	-4	2	43*	40	47*	19	35*
COc1cccc(C(NC(C)=O)c2ccc3cccnc3c2O)c1 (configuration not stated)	30	33	-39	43	1	/	/
COc1ccc(C(=O)n2c(SC)nc3cc4c(cc32)OCCO4)cc1	-2	26	47*	44	43*	37*	21
CC(=O)Nn1cnc2c(c1=O)C1(CCCC1)Cc1ccccc1-2	/	6	37	20	14	/	/
Cc1cc(-c2ccc(N3CCOCC3)cc2)nc2ccccc12	-4	25	58*	48	28	/	64*
CC(=O)Nc1ccc(C(=O)OCc2ccc(Cl)c(Cl)c2)cc1	-18	15	42*	23	50*	32*	-30
FC(F)(F)c1cccc(Cc2noc(CN3CCC(c4ccncc4)CC3)n2)c1	-1	10	42*	45	44*	42*	43*
CCCOC(=O)c1ccc(Oc2c(-c3ccc(OCC)cc3O)n[nH]c2C)cc1	62*	21	33	25	41*	29	/
SMILES	SKKanGAS inh	NALP3 yeast inh	TIM10 inh	tim23-1 inh	tim10-1 inh	tim10-1 confirm	tim10 confirm
CC(C)(C)c1cnnn1-c1ccc(NC(=O)c2ccc3c(c2)OCO3)cc1	1	5	42*	38	44*	26	34*
Cc1ccc(C(C)C)cc1OCC(=O)N1CCN(C(=O)c2ccco2)CC1	-7	29	6	3	-7	/	/
CCC1(CC)Cc2ccccc2C(=O)N1	1	33	-4	-9	3	/	/
O=C(NCCc1ccc(C(F)(F)F)cc1)C1CC(=O)N(Cc2ccccc2)C1 (configuration not stated)	/	16	7	1	1	/	/
CCNC(=S)N/N=C(\C)c1ccc2ccccc2c1OC(F)F	26	28	56*	32	47*	-1	41*
O=[N+]([O-])c1ccc(/C=N/n2cnc3ccccc32)s1	14	6	79*	40	49*	57*	90*
CSc1sc(-c2n[nH]c(=S)n2C)c2c1C=CCC2	16	23	1	-16	7	/	/
O=C(c1ccco1)N1CCN(C(=O)c2cc3sccc3n2Cc2ccccc2)CC1	-4	-1	43*	47	42*	43*	34*
COc1ccc(NC(=O)c2ccccc2NC(=O)CSc2ccc(Cl)cc2)cc1	-7	-7	10	2	0	/	/
Cc1ccc(S(=O)(=O)N2CCN(C(=O)COC(=O)c3ccc(Cl)nc3)CC2)c(C)c1	/	21	-10	-6	-2	/	/
CCCC(=O)NC(c1ccc(OC)cc1)c1ccc2cccnc2c1O (configuration not stated)	11	3	21	21	34	/	/
Cc1cc(F)ccc1S(=O)(=O)NCC(c1cccnc1)N1CCc2ccccc21 (configuration not stated)	-3	2	3	10	6	/	/
CS(=O)(=O)c1ccc(Cl)c(NC(=O)C2CCCN(C(=O)c3ccc(Cl)cc3)C2)c1 (configuration not stated)	-6	3	-6	1	-9	/	/
CCCCCn1nc(C(=O)OCc2nc(N)nc(Nc3ccccc3)n2)c2ccccc2c1=O	/	18	2	30	10	/	/
COc1ccccc1N1CCN(C(=O)c2ccc3[nH]c4c(c3c2)CC(C)CC4)CC1 (configuration not stated)	37	16	49*	24	53*	38*	36*
Cc1ccccc1CS(=O)(=O)c1nnc([C@H](Cc2ccccc2)NC(=O)OC(C)(C)C)o1	17	24	68*	33	72*	51*	50*
COc1ccc(Cl)cc1NC(=O)CN1C(=O)NC(Cc2c[nH]c3ccccc23)C1=O (configuration not stated)	/	15	-7	4	-2	/	/
Cc1cc(OC(=O)c2cccc(Cl)c2)c([N+](=O)[O-])c(=O)[nH]1	-1	0	3	10	13	/	/
O=C(Nc1ccc2c(c1)OCCO2)c1cnc2ccccn2c1=O	14	25	17	8	14	/	/
O=c1c(Cl)c(NCc2ccc(F)cc2)cnn1C12CC3CC(CC(C3)C1)C2	-7	31	52*	44	47*	38*	-2
Cc1cccc(OCc2nnc(SC(C)C(=O)O)n2-c2ccccc2)c1 (configuration not stated)	-1	-1	1	7	7	/	/
